Assay outcomes as filed in PubChem.
D3 antag: antagonists of human D3 dopamine receptor. D3R cells, DiscoveRx beta-arrestin luminescence, antagonist mode; hits give low values. hit rate 2.5% among 360,000. max response, negative = inhibition, %. AID 652054; in the data active means max response below about -50%; inconclusive means no clear call, values can overlap the other calls; further: on the % scale 0 is the no-effect control and ±100 the full control effect
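Cells plated overnight at 1500 cells/well, then exposed to library compounds with dopamine controls for 90 minutes at 37 degrees C. DiscoveRx reagent added for 30–60 minutes at room temperature; luminescence read, quantitative HTS format.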
D1 agonist: agonists of human D1 dopamine receptor; P21728; HEK293 T-REx D1 cells, calcium flux, agonist mode; activation, % at 2 µM; hit rate 1% among 360,000; AID 504660; in the data active means activation above about 30%; further: 0% is about no effect
Target sequence (P21728 whole entry, looked up): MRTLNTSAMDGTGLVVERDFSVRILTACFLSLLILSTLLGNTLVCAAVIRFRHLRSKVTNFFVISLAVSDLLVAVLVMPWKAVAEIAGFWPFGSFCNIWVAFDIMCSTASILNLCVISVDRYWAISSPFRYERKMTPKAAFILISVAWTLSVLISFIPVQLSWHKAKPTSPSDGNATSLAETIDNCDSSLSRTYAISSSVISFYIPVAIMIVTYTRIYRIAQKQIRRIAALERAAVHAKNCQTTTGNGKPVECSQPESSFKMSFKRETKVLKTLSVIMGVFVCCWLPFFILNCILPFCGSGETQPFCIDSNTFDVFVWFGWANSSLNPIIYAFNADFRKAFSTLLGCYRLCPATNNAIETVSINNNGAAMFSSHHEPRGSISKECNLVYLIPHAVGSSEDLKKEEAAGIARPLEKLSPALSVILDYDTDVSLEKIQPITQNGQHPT
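Agonism was scored from calcium flux recorded over 180 s (1 read/s) after pintool compound addition, following a 10-cycle baseline. Cells were inducible force-coupled HEK293 TREx D1, plated overnight at 30 C and loaded with no-wash calcium dye.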
D1 antagonist: human D1 dopamine receptor antagonism | HEK293 TREx D1 cells, calcium flux, dopamine EC80; hits give low values | activity change, negative = inhibition, % at 10 µM | hit rate 3.2% among 360,000 | P21728; in the data active means activity change below about -30%; further: on the % scale 0 is the no-effect control and ±100 the full control effect
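Allosteric or orthosteric antagonism assessed as attenuation of the calcium response to EC80 dopamine, added 180 s after compound, in induced HEK293 Trex D1 cells loaded with no-wash calcium dye.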
D3 ag: agonists of human D3 dopamine receptor. P35462. D3R DiscoveRx beta-arrestin cells, luminescence, 90 min. max activation, %. hit rate 0.58% among 410,000. AID 652048; in the data active means max activation above about 30%; further: 0% is about no effect
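Cells at 1500/well, incubated overnight, then treated with pinned compounds (dopamine as control) for 90 min at 37 degrees C. DiscoveRx reagent added for 30 - 60 minutes at room temperature; luminescence read.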
D1 PAM: enhances dopamine response at the human D1 receptor; potentiation, % at 10 µM; AID 504651; hit rate 0.036% among 360,000; P21728; HEK293 TREx D1 cells, calcium flux, dopamine EC20 potentiation; in the data active means potentiation above about 30%; further: 0% is about no effect
* marks the source's active call; other numbers are inactive results. In the library only some 6% were active in any assay of this set; here they are far more common.

For Cc1ccc(OCCn2c(Br)nc3c2c(=O)n(C)c(=O)n3C)cc1 the results were D3 antag 14.8, D1 agonist 12.7, D1 antagonist -32.6*, D3 ag 35.3* and D1 PAM -5.5.
`CCn1cc(C(=O)NCc2ccccc2Cl)c(=O)c2cc(S(=O)(=O)N3CCCCCC3)ccc21` gave D1 agonist 3.6, D1 antagonist -61.9*, D3 ag 2.2 and D1 PAM -1.8.
`CNC(=O)COc1ncnc2sc(C)c(C)c12` gave D3 antag 0.0, D1 agonist 1.4, D1 antagonist 12.5, D3 ag -11.6 and D1 PAM -1.1.
`CC(C)OC(=O)CSc1nnc(-c2cnccn2)n1C` gave D3 antag 11.6, D1 agonist 1.4, D1 antagonist -34.8*, D3 ag 4.2 and D1 PAM -1.9.
CCOC(=O)c1sc(NC(=O)Nc2ccc(Cl)cc2)nc1C was read as D3 antag 56.1, D1 agonist 20.0, D1 antagonist -44.0*, D3 ag 3.1 and D1 PAM -10.8.
For CN(C)S(=O)(=O)N1CCN(c2cc(Cl)ccc2Cl)CC1 the results were D3 antag -5.0, D1 agonist 40.1*, D1 antagonist 14.0, D3 ag -4.2 and D1 PAM -4.5.
CCOC(=O)C1CCN(C(c2ccccc2)c2c(O)cc(C)n(Cc3ccco3)c2=O)CC1 (centres undefined) was read as D1 agonist 2.0, D1 antagonist -4.8, D3 ag 3.6 and D1 PAM 0.2.
Cc1ccc(C)c(OCCCNCc2ccccc2)c1 was read as D3 antag -53.6*, D1 agonist 20.1, D1 antagonist -0.9, D3 ag -6.3 and D1 PAM 4.3.
Clc1ccc(CSc2snnc2-c2ccccc2)c(Cl)c1 was read as D3 antag -4.2, D1 agonist 51.1*, D1 antagonist -10.0, D3 ag -10.2 and D1 PAM -5.2.
Nc1cnccc1C(=O)O was read as D3 antag -10.7, D1 agonist 32.1*, D1 antagonist -3.0, D3 ag 9.9 and D1 PAM 6.0.
For Cc1cc2n(n1)CCCN2C(=O)Nc1ccc(Cl)cc1 the results were D1 agonist 11.5, D1 antagonist -23.3, D3 ag 0.9 and D1 PAM -4.6.
CCOC(=O)CSc1nc2c(sc3ccccc32)c(=O)n1Cc1ccc(OC)cc1 was read as D1 agonist 5.8, D1 antagonist -9.5, D3 ag -3.8 and D1 PAM -0.1.
`COC(=O)c1cc(NC(=O)CSc2ncn[nH]2)ccc1Cl` gave D3 antag 8.2, D1 agonist 1.2, D1 antagonist -44.0*, D3 ag 7.0 and D1 PAM -3.6.
`CC(=O)NCC(=O)NNC1CC(=O)N(c2cccc(Cl)c2)C1=O` (centres undefined) gave D3 antag 12.6, D1 agonist 1.4, D1 antagonist 7.4, D3 ag -13.0 and D1 PAM 30.7*.
Cc1cccnc1NC(=O)CCNS(=O)(=O)c1ccc2c(c1)c(=O)n(C)c(=O)n2C was read as D3 antag -4.5, D1 agonist -3.3, D1 antagonist 4.5, D3 ag -11.0 and D1 PAM -0.6.
O=C(Nc1ccc(F)c(F)c1)c1ccc(=O)n(Cc2ccc(F)cc2)c1 was read as D1 agonist 15.3, D1 antagonist -20.5, D3 ag -7.5 and D1 PAM -3.6.
For CCc1ccc(OCC(O)CN2CCN(c3ccc(OC)cc3)CC2)cc1 (centres undefined) the results were D3 antag -26.6, D1 agonist 30.4*, D1 antagonist -39.9*, D3 ag -10.1 and D1 PAM 0.3.
Screening O=C(Nc1ccc(F)cc1)c1cccc(N2CCCS2(=O)=O)c1 returned D1 agonist 6.3, D1 antagonist -23.1, D3 ag -9.2 and D1 PAM -1.9.
CCOCCCn1cc(C(=O)c2cc(Br)ccc2O)cc(C#N)c1=O was read as D3 antag -19.1, D1 agonist 20.8, D1 antagonist -35.6*, D3 ag -15.2 and D1 PAM -9.9.
For O=C(NNC(=S)NC(=O)c1ccc(Br)cc1)c1ccc([N+](=O)[O-])cc1 the results were D3 antag 21.0, D1 agonist 10.4, D1 antagonist -3.9, D3 ag 1.6 and D1 PAM -0.5.
